The entries come from a sample that favours hits as a whole.
Pf Dd2 growth = qHTS Primary assay for Inhibitors of Plasmodium falciparum Dd2 growth in vitro. P. falciparum Dd2 growth, SYBR Green, 72 h. Potency, µM (top dose mostly 28.9 µM), without a hit: top-dose activity, negative = inhibition, most hits filed as inhibitors. 120,000 compounds, 4.3% hits. AID 1347417, 2020; active = well fitted inhibition curve with a large enough effect;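 also: plate controls were DMSO vehicle for no effect and reference drug for full effect; nearly all actives have a fitted effect of over 65% in size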
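Readout: SYBR Green fluorescence, 485 nm excitation, 535 nm emission, after ~16 h lysis at 37C. Before that, Dd2-infected red cells (2.5% hematocrit) grew 72 h with compound, 29 uM top final concentration.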
Starred values were filed as active, the others as inactive; i = inactive; [ ] = another dose, or the depositor's remark. Potency is read from the fitted curve at half-maximal effect.

SMILES	Pf Dd2 growth
COc1ccc(OCC(=O)NCC(c2ccc(OC)cc2)N2CCOCC2)cc1 (configuration not stated)	-1%
CCOC(=O)c1cc(-c2ccccc2)n(CCC(=O)NCCc2cccc(C)c2)c1C	-3%
CSCC[C@@H]1NC(=O)c2cc(NC(=O)c3cc(-c4ccccn4)n[nH]3)ccc2NC1=O	-20%
O=C(Cc1cccc(F)c1)N1CCCC(c2nc(C3CCOCC3)no2)C1 (configuration not stated)	21%
COc1ccc(-c2cc(-c3ccc(F)cc3OC)cn3cncc23)cc1	6.3µM*
O=C(c1cnn(-c2ccccc2)c1)N1CC[C@H](N2CCOCC2)[C@H](CCCO)C1	1%
CC(C)CCNC(=O)C1CCC(CNS(=O)(=O)c2cccc3nsnc23)CC1 (configuration not stated)	3.2µM*
O=c1[nH]nc2n1CCN(S(=O)(=O)c1cc(F)ccc1F)C2	-7%
COc1ccc(-c2c(C)c3ccc(O)c(CN4CCCCC4C)c3oc2=O)cc1OC (configuration not stated)	11µM*
Cc1ccc(-n2c3nc(=O)[nH]c(=O)c-3cc3c(C)nn(-c4ccccc4)c32)cc1C	10%
Cc1ccc(C(=O)Nc2cccc(O)c2)cc1S(=O)(=O)N1CCCCCC1	-24%
CCC1(O)CCC12CCN(C(=O)C1CCCC1)CC2 (configuration not stated)	-5%
COc1ccc(C(=O)N2CCCCCCNC(=O)CC2)cc1F	-8%
Cc1ccc(C2Cn3cnc(C(=O)N4CCC(C(=O)NCc5ccccc5F)CC4)c3CO2)cc1 (configuration not stated)	i
O=C(NCc1ccncc1)c1nc(-c2cccnc2)c2cnccn12	-1%
Cc1cc(=O)n(CC(=O)Nc2ccc(C)c(Cl)c2)c(N2CCC(C)CC2)n1	-22%
O=C(O)CCC(=O)N1C[C@@H]2C[C@H]1C(=O)N(Cc1ccc(OC(F)(F)F)cc1)c1ccccc1O2	-17%
Cc1nn(-c2ccc(F)cc2)c(C)c1[C@@H]1C=C[C@@H](NC(=O)NC(C)C)C1	8.9µM*
COC(=O)c1ccccc1NC(=O)Cc1noc2ccc(C)cc12	16%
O=C(N[C@H]1CCN2C(=O)c3cc(-c4ccc(Cl)cc4)ccc3NC(=O)[C@H]12)c1cccs1	-17%
COc1cccc(Cn2nnc(C(=O)Nc3cc(C)ccc3C)c2N)c1	-32%
CCCNC(=O)N1CCc2c(sc3ncnc(N4CCN(C)CC4)c23)C1	-5%
O=S(=O)(c1cccnc1)N1CCC(c2nc(C3CC3)no2)C1 (configuration not stated)	38%
COc1cccc(C(=O)N2CCCN(c3cc(-c4ccc(C)c(C)c4)[nH]n3)CC2)c1OC	-5%
O=C(c1ccc2c(c1)OCO2)N1CCC(c2nnc3n2CCNC3)CC1	-10%
SMILES	Pf Dd2 growth
CC1=C(C(=O)N2CC3CC(C2)[C@H]2CCCC(=O)N2C3)C2(CCCCC2)OC1=O (some centres not stated)	-1%
CCc1cccc(CC)c1NC(=O)Cc1csc(C)n1	32%
Cc1cccc(N2CCN(S(=O)(=O)c3cc(C(=O)Nc4ccccc4Cl)ccc3F)CC2)c1C	129%
Fc1ccc(C2Cn3nnc(-c4nc(-c5ccncc5)no4)c3CO2)cc1 (configuration not stated)	11%
O=C(NCCN1CCCCC1)C1CCCN(c2cnc3nccnc3c2)C1 (configuration not stated)	i
O=C(CSc1nccn1Cc1ccc(F)cc1)NC1CCCC1	15%
CN(C1CCCCC1)S(=O)(=O)C1CCS(=O)(=O)C1 (configuration not stated)	-3%
CCOc1ccc(-c2ccc(CO)o2)cc1N	i
COCCC(=O)NCCC1CCN(C(=O)Nc2cc(F)cc(F)c2)CC1	-7%
CCc1ccc(NC(=O)CCNS(=O)(=O)c2ccc3c(c2)CCCC(=O)N3)cc1	50%
COCCN1C(=O)[C@@H]2C[C@@H](CN2Cc2cccc(OC)c2)Oc2ccccc21	10µM*
COc1ccc(-c2ccc3c(c2)C(=O)N2CCN(C(=O)C4CCCCC4)C[C@@H]2C(=O)N3)cc1	i
Cn1cc(CC(=O)N2CCCc3ncc(C(=O)Nc4cccc(Cl)c4)cc32)c2ccccc21	4.5µM*
COc1ccccc1NC(=O)N1CCc2cc(OC)c(OC)cc2C1CNC(=O)CC(C)C (configuration not stated)	i
COc1cccc(C(=O)N2CCc3nc(C)nc(-c4ccc(Cl)cc4)c3CC2)c1	i
O=S(=O)(NCCc1noc(-c2ccccc2)n1)c1ccc(Cl)cc1	i
Cc1ccc(-c2cc(C(=O)NCc3cnn(C)c3C)c3cc(Br)ccc3n2)cc1	11µM*
CCOC(=O)c1ccc(NC(=O)c2c(C)nn(-c3ccc(F)cc3)c2-n2cccc2)cc1	7%
COc1ccc(Cl)cc1NC(=O)Cn1ncc2c3ccccc3n(Cc3ccccc3)c2c1=O	i
COc1ccc(-c2n[nH]c3c2CC(=O)N(CCOc2ccccc2)C3)cc1F	-16%[44.1 µM]
CN1CCC(OC2CCN(C(=O)c3cccc(F)c3)CC2)CC1	20%
COCCCNC(=O)c1sc2ncccc2c1-n1cccc1	11%
O=C(Nc1cccc(Cl)c1Cl)c1cc(S(=O)(=O)NCc2ccc3c(c2)OCO3)ccc1F	12%
Cc1cc(C)n(CCC(=O)N2CCC(CCOc3ccc(F)cc3)C2)n1 (configuration not stated)	-23%
CCCN1CCC2(Cc3ccccc3CN(C(=O)C(C)C)C2)C1 (configuration not stated)	8.9µM*
SMILES	Pf Dd2 growth
COc1ccccc1CC(=O)NCCn1cccc1-c1nc(-c2ccccc2)no1	8.9µM*
CC(C)c1ccc(NC(=O)c2ccc(F)c(S(=O)(=O)N3CCCCCC3)c2)cc1	21%
CNC(=O)[C@@H](CC(C)C)N1CCC[C@H]1C(=O)N1CCN(C(C)=O)CC1	-5%[44.1 µM]
CC(=O)N1C[C@@H](CN(C)C)[C@H](NS(=O)(=O)c2cccc(C#N)c2)C1	7%
COc1ccc(NC(=O)c2sc3nc4c(cc3c2N)CN(Cc2ccccc2)CC4)cc1	i
COc1ccc(C2=NOC3(CCN(Cc4ccc(F)cc4)C3)C2)cc1 (configuration not stated)	4µM*
Cc1ccc(CNC[C@H]2O[C@H](Cc3cc(-c4ccc(F)cc4)on3)CC[C@@H]2O)cc1	-3%[44.1 µM]
COc1ccc(F)c(CN2CCCC(O)(CN3CCC(C(C)C)CC3)C2=O)c1 (configuration not stated)	-10%
COc1ccc(C2C=C(c3ccccc3)Nc3nc(NC(C)=O)nn32)cc1 (configuration not stated)	-30%
Clc1cccnc1-c1cc(NCc2ccccn2)nc2[nH]ccc12	8.9µM*
CC(=O)N1CCC(N2CC[C@@H]3C(=O)NCCCCCCN(Cc4ccncc4)[C@@H]3C2)CC1	-3%
CC(=O)c1cccc(NC(=O)c2sc3nc4c(cc3c2N)CCCC4)c1	25%
CC(C)C(=O)N1CCC(c2nc(-c3cccnn3)no2)CC1	-13%
O=C(NCCN1CCOCC1)c1ccc(-c2ccc(N3CCCCCC3)nc2)cc1	-23%
COc1cc(OC)cc(C(=O)NCC2CCCN(C/C=C/c3ccccc3OC)C2)c1 (configuration not stated)	8.9µM*
COCCc1nn2c(=O)cc(COC(=O)c3ccco3)nc2s1	62%
CCSc1ncc(Cl)c(C(=O)Nc2cccc(Cl)c2)n1	24%
CCS[C@H]1CCN2C(=O)c3ccccc3NC(=O)[C@H]12	4%[44.1 µM]
Cc1nn2c(c1-c1ccccc1-c1ccccc1)N(Cc1ccc(OCC(=O)O)cc1)CCC2	i
